Data published in PubChem BioAssay (Tox21).
Values joined by “and” are separate entries in the source; they are usually repeats but may differ in a detail not shown here. Equal entries are not always repeated. Results filed as inconclusive are left out. Where a structure was tested more than once in an assay, its records may differ in their call. Active and inactive are the calls of the source. Unless noted, the call rests on the fitted dose curve.

How the values were obtained:
[1] = qHTS assay to identify small molecule agonists of the vitamin D receptor (VDR) signaling pathway - cell viability counter screen (AID 743224; active means well fitted curve in the direction sought with a large enough effect in the repeat runs; an effect the other way counts as inactive or inconclusive; further: nearly all actives have a fitted effect of over 50% in size)
Outline: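 VDR-bla cells, 4 h after plating, exposed to compounds for 16 h at 37C; viability then read in the same wells as CellTiter-Glo luminescence after 30 min at room temperature, following the bla FRET read.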

[2] = qHTS assay to identify small molecule antagonists of the vitamin D receptor (VDR) signaling pathway - cell viability counter screen (AID 743225; active means well fitted curve in the direction sought with a large enough effect in the repeat runs; an effect the other way counts as inactive or inconclusive; further: nearly all actives have a fitted effect of over 50% in size)
Outline: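 Cytotoxicity counter screen read by CellTiter-Glo luminescence (30 min, room temperature) in the same wells as the VDR-bla antagonist readout. HEK 293T VDR-UAS-bla cells had 16 h at 37C with compound and 3 nM (final) 1-alpha,25-dihydroxyvitamin D3, then 2 h with FRET substrate.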

[3] = qHTS assay to identify small molecule agonists of the NFkB signaling pathway - cell viability counter screen (AID 1159515); further: nearly all actives have a fitted effect of over 55% in size
Outline: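 NFkB-bla ME-180 cells, 2,000/well, plated overnight at 37 C; compound added for 5 hr at 37 C. Viability read in the same wells as the bla reporter, by CellTiter-Glo luminescence after 30 min at room temperature.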

[4] = qHTS assay to identify small molecule agonists of the endoplasmic reticulum stress response signaling pathway (AID 1159516; active means well fitted activation curve with a large enough effect in the signal ratio in the repeat runs, not every such curve was filed as active; the % refers to the signal ratio; on activation: on the % scale 0 is the no-effect control and ±100 the full control effect)
Outline: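 CellSensor ESRE-bla HeLa cells, 1,500 per well, plated overnight, then exposed to compounds for 5 hr at 37 C. Beta-lactamase reporter read with LiveBLAzer B/G FRET substrate after 2 hr at room temperature, 405 nm excitation, 460 and 530 nm emission.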

[5] = qHTS assay to identify small molecule agonists of the endoplasmic reticulum stress response signaling pathway - cell viability counter screen (AID 1159517); further: nearly all actives have a fitted effect of over 50% in size
Outline: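 ESRE-bla HeLa cells, 1,500 per well, seeded overnight then treated with compounds for 5 hr at 37 C. After the beta-lactamase read, viability in the same wells is measured by CellTiter-Glo luminescence after 30 min at room temperature.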

[6] = qHTS assay to identify small molecule antagonists of the retinoid-related orphan receptor gamma (ROR-gamma) signaling pathway - cell viability counter screen (AID 1159520; active means well fitted curve in the direction sought with a large enough effect in the repeat runs; an effect the other way counts as inactive or inconclusive; further: nearly all actives have a fitted effect of over 50% in size; on activity, negative = cytotoxicity: on the % scale 0 is the no-effect control and ±100 the full control effect)
Outline: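 Tet-on ROR gamma CHO cells were given compounds for 2 hr, then doxycycline hyclate at 1 uM final, and incubated 16 hr at 37 C. Viability was measured as ATP content by CellTiter-Glo luminescence.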

[7] = target: Nuclear receptor ROR-gamma (Homo sapiens) (UniProt P51449); experiment: qHTS assay to identify small molecule antagonists of the retinoid-related orphan receptor gamma (ROR-gamma) signaling pathway (AID 1159521; active means well fitted curve in the direction sought with a large enough effect in the repeat runs; an effect the other way counts as inactive or inconclusive; further: nearly all actives have a fitted effect of over 50% in size)
Outline: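 Antagonist read-out: drop in luminescence (ONE-Glo) from an RORE-LUC reporter in CHO cells with doxycycline-inducible ROR-gamma; 2 hr compound pretreatment, 1 uM doxycycline, 16 hr incubation at 37 C.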

[8] = qHTS assay to identify small molecule agonists of the AP-1 signaling pathway - cell viability counter screen (AID 1159525); further: nearly all actives have a fitted effect of over 55% in size
Outline: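 AP-1-bla ME-180 cells in Opti-MEM with 0.5% dialyzed FBS, compound exposure 5 h at 37 C in 15-point titration. Viability read in the same wells as ATP content by CellTiter-Glo luminescence, normalised to tetra-n-octylammonium bromide and DMSO controls.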

[9] = qHTS assay to identify small molecule agonists of the AP-1 signaling pathway (AID 1159526); on activation: on the % scale 0 is the no-effect control and ±100 the full control effect
[10] = target: Retinoic acid receptor RXR-alpha (Homo sapiens) (UniProt P19793); experiment: qHTS assay to identify small molecule agonists of the RXR signaling pathway (AID 1159527); further: nearly all actives have a fitted effect of over 35% in size; on activation: on the % scale 0 is the no-effect control and ±100 the full control effect
Outline: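 Agonist-mode beta-lactamase reporter assay: HEK 293T RXR-alpha-UAS-bla cells treated 16 hr at 37 C with compounds, 9-cis retinoic acid as positive control. LiveBLAzer FRET substrate, 405 nm excitation, 460/530 nm emission.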
Potency means the concentration at half of the fitted maximal effect.

Chain of Retinoic acid receptor RXR-alpha (Homo sapiens) (P19793 whole entry, looked up): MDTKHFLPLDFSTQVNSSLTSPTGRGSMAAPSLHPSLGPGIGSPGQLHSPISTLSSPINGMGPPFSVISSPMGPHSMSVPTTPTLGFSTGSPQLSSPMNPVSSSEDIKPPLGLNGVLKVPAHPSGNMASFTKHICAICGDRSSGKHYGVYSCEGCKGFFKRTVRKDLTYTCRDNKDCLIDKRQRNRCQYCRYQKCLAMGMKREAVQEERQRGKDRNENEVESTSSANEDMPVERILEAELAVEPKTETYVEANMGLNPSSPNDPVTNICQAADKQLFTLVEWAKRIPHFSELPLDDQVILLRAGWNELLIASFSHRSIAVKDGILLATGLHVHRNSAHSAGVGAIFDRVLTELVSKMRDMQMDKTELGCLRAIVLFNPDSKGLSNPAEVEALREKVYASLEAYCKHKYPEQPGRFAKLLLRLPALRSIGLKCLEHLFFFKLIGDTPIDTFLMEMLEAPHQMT

NC[C@H](O)c1ccc(O)c(O)c1
inactive: Potency [1] | Potency [2] | Potency [3] | Potency [4] | Potency [5] | Potency [6] | Potency [7] | Potency [8] | Potency [9] | Potency [10]

Cc1ccc(S(=O)(=O)NCl)cc1
inactive: Potency [1] | Potency [2] | Potency [3] | Potency [4] | Potency [5] | Potency [6] | Potency [7] | Potency [8] | Potency [9] | Potency [10]

CC(=O)Nc1ccc2c(c1)Cc1cc(NC(C)=O)ccc1-2
inactive: Potency [1] | Potency [2] | Potency [3] | Potency [4] | Potency [5] | Potency [6] | Potency [7] | Potency [8] | Potency [9] | Potency [10]

COc1cc([C@H]2Oc3cc([C@H]4Oc5cc(O)cc(O)c5C(=O)[C@@H]4O)ccc3O[C@@H]2CO)ccc1O
inactive: Potency [1] | Potency [2] | Potency [3] | Potency [4] | Potency [5] | Potency [6] | Potency [7] | Potency [8] | Potency [9] | Potency [10]

C=C1C[C@H]2[C@@H]3C=C(C)C4=CC(=O)CC[C@]4(C)[C@H]3CC[C@]2(C)[C@@]1(OC(C)=O)C(C)=O
inactive: Potency [1] | Potency [2] | Potency [3] | Potency [4] | Potency [5] | Potency [6] | Potency [7] | Potency [8] | Potency [9] | Potency [10]

C=CCOC(=O)C(=C)C
inactive: Potency [1] | Potency [2] | Potency [3] | Potency [4] | Potency [5] | Potency [6] | Potency [7] | Potency [8] | Potency [9] | Potency [10]

O=C(O)c1cc(=O)[nH]c(=O)[nH]1
inactive: Potency [1] | Potency [2] | Potency [3] | Potency [4] | Potency [5] | Potency [6] | Potency [7] | Potency [8] | Potency [9] | Potency [10]

O=C(O)CCCC(=O)O
inactive: Potency [1] | Potency [2] | Potency [3] | Potency [4] | Potency [5] | Potency [6] | Potency [7] | Potency [8] | Potency [9] | Potency [10]

Nc1ccc(O)c(N)c1
inactive: Potency [1] | Potency [2] | Potency [3] | Potency [4] | Potency [6] | Potency [7] | Potency [8] | Potency [9] | Potency [10]
inactive and 54.9 µM (active): Potency [5]

COc1ccc(C(=O)c2ccccc2O)c(O)c1
inactive: Potency [1] | Potency [2] | Potency [3] | Potency [4] | Potency [5] | Potency [6] | Potency [7] | Potency [8] | Potency [9] | Potency [10]

Cc1ccc(C)c(O)c1
inactive: Potency [1] | Potency [2] | Potency [3] | Potency [4] | Potency [5] | Potency [6] | Potency [7] | Potency [8] | Potency [9] | Potency [10]

C=CC(=O)OCCCC
inactive: Potency [1] | Potency [2] | Potency [3] | Potency [4] | Potency [5] | Potency [6] | Potency [7] | Potency [8] | Potency [9] | Potency [10]

O=[Se](O)O
inactive and 5.28 µM (active): Potency [9]
active: Potency [6] 54.5 µM | Potency [7] 1.65 µM
inactive: Potency [1] | Potency [2] | Potency [3] | Potency [4] | Potency [5] | activity, negative = cytotoxicity [6] -10.3% [at 19 µM] | Potency [8]

CCC/C=C/C=O
inactive: Potency [1] | Potency [2] | Potency [3] | Potency [4] | Potency [5] | Potency [6] | Potency [7] | Potency [8] | Potency [9] | Potency [10]

CC(C)(Oc1ccc(Cl)cc1)C(=O)O
inactive: Potency [1] | Potency [2] | Potency [3] | Potency [4] | Potency [5] | Potency [6] | Potency [7] | Potency [8] | Potency [9] | Potency [10]

NCCOCCO
inactive: Potency [1] | Potency [2] | Potency [3] | Potency [4] | Potency [5] | Potency [6] | Potency [7] | Potency [8] | Potency [9] | Potency [10]

CC1(C)NC(=O)N(c2ccc([N+](=O)[O-])c(C(F)(F)F)c2)C1=O
active: Potency [7] 17.2 µM and 18.8 µM
inactive: Potency [1] | Potency [2] | Potency [3] | Potency [4] | Potency [5] | Potency [6] | Potency [8] | Potency [9] | Potency [10]

CC1(C)OC(=O)NC1=O
inactive: Potency [1] | Potency [2] | Potency [3] | Potency [4] | Potency [5] | Potency [6] | Potency [7] | Potency [8] | Potency [9] | Potency [10]

NCCS(=O)(=O)O
inactive: Potency [1] | Potency [2] | Potency [3] | Potency [4] | Potency [5] | Potency [6] | Potency [7] | Potency [8] | Potency [9] | Potency [10]

CC(C)=CCO
inactive: Potency [1] | Potency [2] | Potency [3] | Potency [4] | Potency [5] | Potency [6] | Potency [7] | Potency [8] | Potency [9] | Potency [10]

C=CCCCCCCCCCC
inactive: Potency [1] | Potency [2] | Potency [3] | Potency [4] | Potency [5] | Potency [6] | Potency [7] | Potency [8] | Potency [9] | Potency [10]

CCCCCCCC/C=C\CCCCCCCC(=O)O
inactive: Potency [1] | Potency [2] | Potency [3] | Potency [4] | Potency [5] | Potency [6] | Potency [7] | Potency [8] | Potency [9] | Potency [10]

CN1CCOCC1
inactive: Potency [1] | Potency [2] | Potency [3] | Potency [4] | Potency [5] | Potency [6] | Potency [7] | Potency [8] | Potency [9] | Potency [10]

C/C=C/C(=O)N(CC)c1ccccc1C
inactive: Potency [1] | Potency [2] | Potency [3] | Potency [4] | Potency [5] | Potency [6] | Potency [7] | Potency [8] | Potency [9] | Potency [10]

c1ccc2cc3ccccc3cc2c1
inactive: Potency [1] | Potency [2] | Potency [3] | Potency [5] | Potency [6] | Potency [7] | Potency [8] | Potency [9] | Potency [10]
active: Potency [4] 56.7 µM

CCCCCCC(C)O (centres undefined)
inactive: Potency [1] | Potency [2] | Potency [3] | Potency [4] | Potency [5] | Potency [6] | Potency [7] | Potency [8] | Potency [9]
17.7 µM (active) and inactive: Potency [10]

O=S1(=O)CCCO1
inactive: Potency [1] | Potency [2] | Potency [3] | Potency [4] | Potency [5] | Potency [6] | Potency [7] | Potency [8] | Potency [9] | Potency [10]

c1ccc2ncccc2c1
inactive: Potency [1] | Potency [2] | Potency [3] | Potency [4] | Potency [5] | Potency [6] | Potency [7] | Potency [8] | Potency [9] | Potency [10]

CCC(=O)O[C@H]1[C@H](O[C@@H]2[C@@H](C)[C@H](O[C@H]3C[C@@](C)(OC)[C@@H](O)[C@H](C)O3)[C@@H](C)C(=O)O[C@H](CC)[C@@](C)(O)[C@H](O)[C@@H](C)C(=O)[C@H](C)C[C@@]2(C)O)O[C@H](C)C[C@@H]1N(C)C
inactive: Potency [2] | Potency [4] | Potency [5] | Potency [6] | Potency [7] | Potency [8] | Potency [9] | Potency [10]
36.4 µM (active) and inactive: Potency [1] | Potency [3]

CCc1cccc2c3c([nH]c12)C(CC)(CC(=O)O)OCC3 (centres undefined)
inactive: Potency [1] | Potency [2] | Potency [3] | Potency [4] | Potency [5] | Potency [6] | Potency [7] | Potency [8] | Potency [9] | Potency [10]

Clc1ccc(Sc2cc(Cl)c(Cl)cc2Cl)cc1
inactive: Potency [1] | Potency [3] | Potency [4] | Potency [5] | Potency [6] | Potency [7] | Potency [8] | Potency [9] | Potency [10]

Cc1ccc([N+](=O)[O-])c(C)c1
inactive: Potency [1] | Potency [2] | Potency [3] | Potency [4] | Potency [5] | Potency [6] | Potency [9] | Potency [10]
12.3 µM (active) and inactive: Potency [8]
2.43 µM (active) and inactive: Potency [7]

CNC[C@H](O)c1ccc(O)c(O)c1
inactive: Potency [1] | Potency [2] | Potency [3] | Potency [4] | Potency [5] | Potency [6] | Potency [7] | Potency [8] | Potency [9] | Potency [10]

O=Cc1ccccc1C=O
inactive: Potency [1] | Potency [3] | Potency [4] | Potency [5] | Potency [8] | Potency [9] | Potency [10]
21.9 µM (active) and inactive: Potency [2]
17.2 µM (active) and inactive: Potency [7]
7.7 µM (active) and inactive: Potency [6]

Brc1nc2ccccc2s1
inactive: Potency [1] | Potency [2] | Potency [3] | Potency [4] | Potency [5] | Potency [6] | Potency [7] | Potency [8] | Potency [9] | Potency [10]

CCCCCCOCCOCCO
inactive and 43.6 µM (active): Potency [10]
inactive: Potency [1] | Potency [2] | Potency [3] | Potency [4] | Potency [5] | Potency [6] | Potency [7] | Potency [8] | Potency [9]
